CYP2C9 act: human CYP2C9 activators, primary screen, biochemical, luminescence; hit rate 1.4% among 96,000; recombinant CYP2C9, luciferin-H conversion; active compounds read high; factor 1 = untreated enzyme, 0 = blocked; Cytochrome P450 2C9 (Homo sapiens), P11712; AID 1024, 2008; activation factor at 5 µM;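 active = activation factor of 2 or more for CYP2C9 at a 5 µM dose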
CYP2C19 inh: blockers of cytochrome P450 2C19 activity – biochemical, luminescence, ADME assay, primary screen; P33261; CYP2C19 Supersomes, luciferin-H EGE luminescence, 30 min; inhibition, % at 5 µM; hit rate 21% among 96,000;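 active = CYP2C19 inhibition above a set limit at 5 µM in the primary screen, cut at about 50% in these data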
Target sequence (P33261 whole entry, looked up): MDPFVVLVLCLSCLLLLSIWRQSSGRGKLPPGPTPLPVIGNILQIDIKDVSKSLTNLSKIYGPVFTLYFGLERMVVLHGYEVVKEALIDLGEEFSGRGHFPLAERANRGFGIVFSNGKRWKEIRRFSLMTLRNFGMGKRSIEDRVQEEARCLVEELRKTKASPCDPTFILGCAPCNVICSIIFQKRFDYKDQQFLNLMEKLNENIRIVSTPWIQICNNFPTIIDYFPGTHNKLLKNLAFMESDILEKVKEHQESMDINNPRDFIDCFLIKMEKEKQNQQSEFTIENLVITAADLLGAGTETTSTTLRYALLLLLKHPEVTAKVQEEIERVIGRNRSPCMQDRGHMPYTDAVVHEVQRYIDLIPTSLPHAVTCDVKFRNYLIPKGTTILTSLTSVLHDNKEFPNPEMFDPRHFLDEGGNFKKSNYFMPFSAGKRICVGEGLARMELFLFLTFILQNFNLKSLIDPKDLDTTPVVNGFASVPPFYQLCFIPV
CYP2C9 inhib: blockers of cytochrome P450 2C9 activity – biochemical, luminescence, ADME assay, primary screen. P11712. CYP2C9 Supersomes, luciferin-H conversion. inhibition, % at 5 µM. hit rate 20% among 96,000. AID 777, 2007;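 active = blocking of liver enzyme CYP2C9 beyond about 50% at 5 µM, limit read from the data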
CYP2C19 activ: human CYP2C19 activators, primary screen, biochemical, luminescence | recombinant CYP2C19, luciferin-H EGE luminescence; active compounds read high; 0 = fully inhibited enzyme, 1 = untreated enzyme | activation factor at 5 µM | 96,000 tested, under 10 active | Cytochrome P450 2C19 (Homo sapiens), P33261;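 active = activation factor of at least 2 at 5 µM in the primary screen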
EphB4 antag: EphB4-ephrin-B2 interaction antagonists, primary screen, biochemical, TNYL-RAW peptide probe, fluorescence polarization; Ephrin type-B receptor 4 (Homo sapiens), P54760; EphB4 LBD / TNYL-RAW-Alexa532 peptide; inhibition, % at 7 µM; hit rate 0.15% among 97,000; AID 720, 2007;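 active = inhibition above the screen-wide mean inhibition plus 3 SD, cut at about 15% in these data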
Of the large screens only hits and unclear results are named; the others gave an inactive call. Shown are actives, neighbours in structure and some others; about 27% of the full set was active somewhere.

Cc1ccc(S(=O)(=O)N2CCC(C(=O)NCCCN3CCCCCC3)CC2)cc1	none
COCCNC(=O)CN1CCC(NC(=O)Nc2ccc(C(F)(F)F)cc2)CC1	none
COc1ccc(C2C(C(C)=O)=C(O)C(=O)N2CCc2ccccc2)c(OC)c1 (stereo not given)	none
CN1Cc2cc(C(=O)c3ccccc3O)cnc2NC1=O	none
Cc1cccc(N2CCN(C(=O)CCc3nc4ccccc4[nH]3)CC2C)c1 (stereo not given)	CYP2C19 inh 75, CYP2C9 inhib 56
O=C(O)CCCNS(=O)(=O)c1ccc2ccccc2c1	none (no result: EphB4 antag)
CCOC(=O)C1CCN(C(=O)CNS(=O)(=O)c2cccs2)CC1	none (no result: EphB4 antag)
CCn1cc(Br)c(C(=O)Nc2ccc(Cl)cc2Cl)n1	CYP2C19 inh 74
COc1ccc(C(=O)CSc2nnc(-c3cnccn3)n2Cc2ccco2)cc1	CYP2C9 inhib 54
Cc1ccc(S(=O)(=O)N2CCOCC2)cc1NC(=O)Cn1ccsc1=N	none
CNc1nc(Nc2ccc(C(C)=O)cc2)nc(OC(C(F)(F)F)C(F)(F)F)n1	none
COc1nc(-c2ccncc2)nc2ccccc12	CYP2C19 inh 74, CYP2C9 inhib 72
N=c1cc(C2(O)CCCCC2)n2c(nc3ccccc32)s1	CYP2C9 inhib 58.0
CCN=C(Nc1ccc2c(c1)OCO2)SC1CC(=O)N(c2ccccc2F)C1=O (stereo not given)	CYP2C9 inhib 100
Cc1cc(C(=O)NCCN2CCCCC2C)n(-c2ccccc2)n1 (stereo not given)	none
O=C(NCCC1=CCCCC1)c1coc(=O)c(Br)c1	none
COc1ccc(C)cc1NC(=O)CSc1nnc(COc2ccc(Cl)cc2)n1Cc1ccco1	none
O=C(CCCC(=O)N1CCCc2ccccc21)N1CCCc2ccccc21	CYP2C19 inh 95
Cc1ccccc1-n1c(SCC(=O)c2cc(C)n(C)c2C)nnc1-c1ccncc1	CYP2C19 inh 99.4, CYP2C9 inhib 92.1
CC1(C)CC(=O)C(C=NCC2CCN(C(=O)Nc3ccc(Cl)c(Cl)c3)CC2)=C(O)C1	none
O=C(NC(NC(=O)c1ccccc1)C(=O)c1ccccc1)c1ccccc1	none (no result: CYP2C9 act, CYP2C19 inh, CYP2C9 inhib, CYP2C19 activ)
COc1ccc(C)cc1S(=O)(=O)N(C)CC(=O)NCc1ccco1	CYP2C9 inhib 51
O=C(c1ccc(-n2cnnn2)cc1)N1CCOCC1	none
COc1ccc2cc3cc(C(=O)NCCCN4CCOCC4)oc3nc2c1	none
O=C1CC(N2CCN(C/C=C/c3ccccc3)CC2)C(=O)N1Cc1ccc(N2CCCC2=O)cc1 (stereo not given)	none
Cc1cc(C)c2c(-n3cccc3)c(C(=O)O)sc2n1	none (no result: CYP2C9 act, CYP2C19 inh, CYP2C9 inhib, CYP2C19 activ)
COc1ccc(OCCc2nnc(N)s2)cc1	none
COc1ccc(C2CC(c3ccc(Cl)cc3Cl)n3nc(N)nc3N2)cc1 (stereo not given)	none (no result: CYP2C9 act, CYP2C19 inh, CYP2C9 inhib, CYP2C19 activ)
CCOC(=O)c1c(-c2cccs2)csc1NC(=O)CNCCN1CCOCC1	CYP2C9 inhib 68
CCOC(=O)CSc1nnc(CNC(=O)c2ccc(OC)cc2)n1C1CCCCC1	CYP2C19 inh 75
CC(=O)Nc1ccc(S(=O)(=O)N2CCC(NC(C)=O)(c3cccc(F)c3)CC2)cc1	CYP2C19 inh 92.8, CYP2C9 inhib 75.0
Cc1c(O)c(CN2CCCC2)cc2c3c(c(=O)oc12)CCC3	CYP2C9 inhib 52
Cc1ccc(SC(C)C(=O)NCC(C)C)cc1 (stereo not given)	none
C/C(=N\S(=O)(=O)c1ccc(C)cc1)N1CCN(S(=O)(=O)c2ccccc2)C1C(C)C (stereo not given)	CYP2C9 act 2.4, CYP2C19 inh 78.4
C=CCCCCCCCCC(=O)NNC1=CC(=O)CC(C)(C)C1	CYP2C9 inhib 51
CC1(C)CC(=O)C2=C(C1)OC(N)=C(C#N)C2CCc1ccccc1 (stereo not given)	none (no result: CYP2C9 act, CYP2C19 inh, CYP2C9 inhib, CYP2C19 activ)
CCOc1ccccc1-c1nc(C(N)=O)c2[nH]c(=O)n(-c3cccc(C)c3)c2n1	CYP2C9 inhib 63.7
CN(C(=O)CCN1C(=O)C(C)(C)Nc2ccccc21)c1ccccc1	CYP2C19 inh 76.3
CC(C)(C)n1nnnc1C(c1ccncc1)N(Cc1ccccc1)Cc1ccco1 (stereo not given)	CYP2C19 inh 73.7, CYP2C9 inhib 86.7
O=C(NCc1cc(C(F)(F)F)cc(C(F)(F)F)c1)C12CN(Cc3ccccc3)CC1C(c1cccc([N+](=O)[O-])c1)=NO2 (stereo not given)	none
COc1ccc(S(=O)(=O)NCCSCc2cccs2)cc1	CYP2C19 inh 93.7
O=C(CC12CC3CC(CC(C3)C1)C2)N1CCOCC1	none
O=C1OCCC1Sc1nc2cc(Cl)ccc2s1 (stereo not given)	CYP2C9 act 2.6, CYP2C19 inh 92 (no result: EphB4 antag)
Cc1ccc(S(=O)(=O)N2CCC(C(=O)OC(C)C(=O)NCc3ccc4c(c3)OCO4)CC2)cc1 (stereo not given)	CYP2C19 inh 73
CC1(C)CC(=O)c2c(O)cc(OCc3ccc(Br)cc3)cc2O1	CYP2C19 inh 61, CYP2C9 inhib 85
Cc1cccc(Cn2c(CN3CCN(Cc4ccccc4)CC3)nc3c2c(=O)[nH]c(=O)n3C)c1	none (no result: EphB4 antag)
N#Cc1nc(-c2ccc(OCc3ccc(Cl)cc3)cc2)oc1NCc1cccnc1	none
COc1ccc(OC)c(NC2c3ccccc3C(=O)N2Cc2ccc3c(c2)OCO3)c1 (stereo not given)	none
Brc1ccc(Cn2c(-c3cncs3)nc3ccccc32)cc1	none (no result: CYP2C9 act, CYP2C19 inh, CYP2C9 inhib, CYP2C19 activ)
O=C(c1cccc(S(=O)(=O)NCc2ccccc2)c1)N1CCN(Cc2ccccc2)CC1	CYP2C19 inh 64.8
CC1(C)Cc2c(C#N)c(N3CCN(C(=O)c4ccco4)CC3)nc(Cc3ccccc3)c2CO1	CYP2C19 inh 73.1, CYP2C9 inhib 95.1
COc1ccccc1C1NC(c2ccccc2OC)C(C)C(=O)C1C (stereo not given)	CYP2C19 inh 100.0, CYP2C9 inhib 66.8
O=C1c2sc3nc4ccccc4n3c2C(=O)N1c1ccccc1Cl	CYP2C9 inhib 60
CCOC(=O)c1cc2sccc2n1CC(=O)N1c2ccccc2CC1C (stereo not given)	none
N#Cc1cnn2cc(-c3ncc(C(F)(F)F)cc3Cl)cnc12	none
CCOC(=O)C1=C(C)NC2=C(C(=O)C(C(=O)OC)C(C)C2)C1c1ccc(OC)c(O)c1 (stereo not given)	none
Cc1cccc(N2CCN(CCNC(=O)c3cc4c(s3)CS(=O)(=O)C4)CC2)c1C	CYP2C9 inhib 53.0
Nc1nnnn1/N=C/c1ccc(O)cc1	CYP2C19 inh 68, CYP2C9 inhib 84
CCOC(=O)C1CCN(S(=O)(=O)c2cccc(-c3cn4cc(C)ccc4n3)c2)CC1	CYP2C19 inh 52
Cc1ccc(S(=O)(=O)Nc2ccc3nc(C)sc3c2)cc1	CYP2C9 inhib 79
CCOC(=O)c1sc(=S)n(-c2ccccc2OC)c1N	CYP2C9 inhib 56 (no result: EphB4 antag)
O=[N+]([O-])c1ccccc1/C=N/N1CCN(c2ccc(Cl)cc2)CC1	none
COc1ccccc1Oc1cc(C#N)c(C#N)cc1-n1nnc2ccccc21	none
O=C(Nc1ccc(Nc2ccccc2)cc1)c1ccco1	CYP2C19 inh 67, CYP2C9 inhib 82
